The results in this text go back to PubChem BioAssay (NCI).

Some test systems named below: T-47D breast; BT-549 breast; MDA-MB-435 melanoma; SW-620 colon; MCF7 breast; HCT-116 colon; HCC-2998 colon; KM12 colon.
What all share (assay): NCI-60 one-dose screen, 48 h (100 = growth as untreated, 0 = no growth, -100 = all killed)
Common to all, as to settings: 10 µM

About 83,000 compounds went through this panel and 20% of them were active in at least one assay; those are over-represented in the sample as a whole.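 Cells were grown in 96-well plates and exposed to the test compound at a single concentration for 48 hours; results are reported as percent growth, with values below 10 considered active.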 Values without a mark were called inactive. Calls of active or inactive are those of the source.

As for `CC(=O)C1CCC2C3CC=C4CC(SC(=N)N)CCC4(C)C3CCC12C` (stereo not drawn), the growth in the assay with T-47D breast is 40.9%; with BT-549 breast, 76.4%; in the assay on MDA-MB-435 melanoma, 9.68% (active); in the assay with SW-620 colon, -75.2% (active); with MCF7 breast, -2.29% (active); in the assay with HCT-116 colon it was 1.01% (active). The figures for the growth with HCC-2998 colon and in the assay with KM12 colon were -52.3% (active) and 31.8%, respectively.

Regarding `COc1cc(-c2nn(-c3cccc(NC(=O)NCCNC(=O)c4cccc(C(F)(F)F)c4)c3)cc2-c2ccncc2)ccc1Cl`, the growth in the assay on T-47D breast was 52.7%; in the assay on BT-549 breast, 14.2%; with MDA-MB-435 melanoma, -41.6% (active); in the assay on SW-620 colon, 36.1%; in the assay on MCF7 breast it was 12.7%; in the assay with HCT-116 colon, 24.4%. The growth with HCC-2998 colon is 67.3%; in the assay with KM12 colon it was 18.9%.

Regarding `CC(C)C1=C(O)C2=C(C(=O)C1=O)[C@@]1(C)CCCC(C)(C)[C@@H]1CC2`, the growth with T-47D breast is 67.7%; with BT-549 breast it was 106%; with MDA-MB-435 melanoma it was 75.4%; in the assay with SW-620 colon, 55.4%; with MCF7 breast, 66.4%; with HCT-116 colon, 58%. The growth in the assay with HCC-2998 colon is 53.8%; in the assay with KM12 colon, 52%.

For the molecule `Cc1cc(Cl)ccc1Nc1nc(C(F)(F)F)ccc1C(=O)N/N=C/c1cccc(O)c1`, the growth was 39.8% in the assay with T-47D breast; 9.22% (active) with BT-549 breast; 56% in the assay on MDA-MB-435 melanoma; 27.8% in the assay on SW-620 colon; 29.9% with MCF7 breast; 17.6% in the assay with HCT-116 colon. For the same molecule, the growth with HCC-2998 colon is 31.9%; in the assay on KM12 colon it was 41.8%.

For `COc1ccc(-c2nn(-c3cccc(Cl)c3)cc2-c2c(C#N)c(=O)n3[nH]c(-c4ccc(C)cc4)nc3c2C#N)cc1`, the growth with T-47D breast is 55.6%; with BT-549 breast it was 43.4%; with MDA-MB-435 melanoma it was 10.8%; with SW-620 colon it was -21% (active); with MCF7 breast it was 21.2%; with HCT-116 colon, 9.86% (active). In addition, the growth in the assay on HCC-2998 colon is 52.2%; in the assay with KM12 colon, 55.1%.

Regarding `CNC(=O)c1cc(Oc2ccc3c(c2)sc2nc(-c4ccc(N)cc4)cn23)ccn1`, the growth with T-47D breast was 36.1%; in the assay on BT-549 breast, 5.56% (active); with MDA-MB-435 melanoma, 13%; in the assay with SW-620 colon, 34.8%; with MCF7 breast, 20.2%; with HCT-116 colon it was 6.01% (active). The values for the growth in the assay on HCC-2998 colon and in the assay on KM12 colon were 20.9% and 20.7%, respectively.

With `CO[C@H]1CC(O[C@@H]2/C(C)=C/C[C@@H]3C[C@@H](C[C@]4(C=C[C@H](C)[C@@H](C5CCCCC5)O4)O3)OC(=O)[C@@H]3C=C(C)[C@@H](O)[C@H]4OC/C(=C\C=C\[C@@H]2C)[C@]43O)O[C@@H](C)C1O[C@H]1C[C@H](OC)[C@@H](O)[C@H](C)O1` (stereo partly drawn), the growth in the assay on T-47D breast was -51.2% (active); with BT-549 breast it was -68.9% (active); with MDA-MB-435 melanoma, -97.1% (active); in the assay with SW-620 colon it was -92.7% (active); with MCF7 breast, -24.1% (active); with HCT-116 colon it was -98.1% (active). In addition, the growth with HCC-2998 colon is -92.3% (active); with KM12 colon, -88.6% (active).

Regarding `COc1ccc(C(=O)CC(CC(=O)c2ccc(OC)cc2)c2c(C)nn(-c3ccccc3)c2Cl)cc1`, the growth in the assay on T-47D breast was 109%; in the assay with BT-549 breast it was 92%; with MDA-MB-435 melanoma, 91.9%; in the assay with SW-620 colon, 102%; in the assay on MCF7 breast, 95.4%; in the assay with HCT-116 colon, 88.9%. Moreover, the results for the growth in the assay on HCC-2998 colon and in the assay on KM12 colon were 109% and 98%, respectively.

`COc1ccc(-c2nn(-c3cccc(Cl)c3)cc2/C=C2\NC(=S)N(c3ccc(Cl)cc3)C2=O)cc1`: the growth in the assay on T-47D breast was 11.9%; with BT-549 breast, -13% (active); in the assay with MDA-MB-435 melanoma, 7.26% (active); with SW-620 colon it was 40.8%; with MCF7 breast, 19.3%; in the assay on HCT-116 colon it was 0.814% (active). The results for the growth with HCC-2998 colon and in the assay with KM12 colon were 23.2% and 26.6%, respectively.

For the molecule `COc1cc(-c2nn(-c3ccc(NC(=O)NCCCNC(=O)c4ccccc4)cc3)cc2-c2ccncc2)ccc1Cl`, the growth in the assay on T-47D breast was 67.5%; with BT-549 breast, 22.8%; with MDA-MB-435 melanoma, 2.49% (active); in the assay with SW-620 colon, 33.3%; in the assay on MCF7 breast it was 12.8%; with HCT-116 colon it was 9.58% (active). Further, the figures for the growth in the assay with HCC-2998 colon and with KM12 colon were 32% and 20%, respectively.

For the molecule `O=C(Nc1ccc(NS(=O)(=O)c2ccc(F)cc2)cc1)C12CC3CC(CC(C3)C1)C2`, the growth with T-47D breast is 76.2%; in the assay with BT-549 breast, 93.8%; in the assay on MDA-MB-435 melanoma, 95.9%; in the assay on SW-620 colon, 99.4%; with MCF7 breast, 78%; with HCT-116 colon, 97.8%. Also, the values for the growth in the assay on HCC-2998 colon and in the assay on KM12 colon were 96.4% and 99.4%, respectively.

`O=C(CCC(C(=O)c1ccccc1)c1ccccc1)c1ccccc1` (stereo not drawn): the growth was 66.6% in the assay with T-47D breast; 54.5% in the assay with BT-549 breast; 4.52% (active) in the assay with MDA-MB-435 melanoma; 41.9% in the assay on SW-620 colon; 72% with MCF7 breast; 50.3% with HCT-116 colon. Further, the growth in the assay on HCC-2998 colon was 76.6%; with KM12 colon it was 34.5%.

As for `O=C(NCCNC(=O)c1ccc(F)cc1)Nc1ccc(-n2cc(-c3ccncc3)c(-c3ccc(Cl)c(O)c3)n2)cc1`, the growth in the assay on T-47D breast was 30.1%; with BT-549 breast, -24.5% (active); with MDA-MB-435 melanoma, -5.7% (active); with SW-620 colon it was 15.1%; in the assay with MCF7 breast it was 3.7% (active); with HCT-116 colon it was -24.2% (active). Moreover, the growth in the assay with HCC-2998 colon was -28.4% (active); in the assay with KM12 colon it was 0.713% (active).

In the case of `COc1cc(/C=C2\CCCC3=C2NC(N)=NC3c2cc(OC)c(OC)c(OC)c2)cc(OC)c1OC` (stereo not drawn), the growth in the assay with T-47D breast was 27.5%; with BT-549 breast, -38.7% (active); with MDA-MB-435 melanoma it was -17.9% (active); in the assay with SW-620 colon it was -22.3% (active); in the assay on MCF7 breast, 43%; in the assay on HCT-116 colon, -81.6% (active). Further, the growth is -35.2% (active) in the assay with HCC-2998 colon and -75.8% (active) in the assay on KM12 colon.

As for `O=C(/C=C/C=C/c1c(C2CC2)nc2ccccc2c1-c1ccc(F)cc1)c1cccs1`, the growth in the assay on T-47D breast was 4.82% (active); in the assay on BT-549 breast it was 3.45% (active); in the assay with MDA-MB-435 melanoma, 2.03% (active); with SW-620 colon it was 6.11% (active); with MCF7 breast, 12.4%; with HCT-116 colon it was -32.6% (active). For the same molecule, the values for the growth with HCC-2998 colon and with KM12 colon were -12.9% (active) and 9.97% (active), respectively.

With `O=C(O)c1ccc(-n2cc(CNc3ccc(Oc4ccccc4)cc3)c(-c3ccccc3)n2)cc1`, the growth in the assay on T-47D breast was 75%; in the assay with BT-549 breast, 83.1%; with MDA-MB-435 melanoma, 94.2%; in the assay with SW-620 colon, 99.4%; in the assay with MCF7 breast it was 85.4%; in the assay with HCT-116 colon, 88.5%. Also, the figures for the growth with HCC-2998 colon and in the assay with KM12 colon were 120% and 80.3%, respectively.
